Source: PubChem BioAssay (Broad Institute)
An excerpt weighted towards active compounds, which were near 2.1% of everything screened.
PAX8 inh HTS: inhibitors of PAX8-driven TPO luciferase reporter, primary screen, RMG-I cells, single concentration | inhibition, % at 12.6 µM | SteadyGlo, 24 h | hit rate 1.2% among 360,000;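 active means mean replicate inhibition at least 60% with every replicate also reaching 60%; inconclusive means only one of the two criteria is met; inactive means mean below 60% and not all replicates reaching 60%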;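 further: luciferase light reporting Pax8 driven TPO promoter activity; plate controls were median of neutral control wells for no effect and mitoxantrone controls for full effect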
aSyn UTR inh: MLPCN primary screen, SNCA 5' untranslated region; alpha-synuclein 5'UTR reporter, inhibitor activity; inhibition, % (tested at 7.5 µM); hit rate 0.82% among 300,000; AID 1813, 2009; in the data active means inhibition above about 60%; inconclusive means no clear call, values can overlap the other calls;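 further: H4 neuroglioblastoma cells stably carrying SNCA 5'UTR luciferase fusion; 0% = DMSO wells and 100% = positive control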
MITF TRPM1 inh: inhibitors of MITF-dependent TRPM1 promoter reporter, primary screen, cell-based, SK-MEL-5, single point, luciferase; hit rate 0.83% among 330,000; SK-MEL-5 TRPM1 promoter luciferase, 24 h; inhibition, % at 12.5 µM;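 active means mean inhibition across replicates of 60% or more, whatever share of single replicates reaches that level; inconclusive means some that reach 60%, reason not given; inactive means mean inhibition across replicates below 60%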
Shn3 inh set2: reduction of Shn3 3'UTR firefly luciferase signal, primary screen, Schnurri-3 inhibitor project, cell-based, Clone20 osteoblasts, set 2 | Clone20 osteoblast Shn3 3'UTR firefly luciferase, 24 h | inhibition, % at 12.5 µM | hit rate 0.52% among 360,000;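 active means mean inhibition of at least 75% with every replicate also reaching 75%; inconclusive means mean inhibition at least 75% but some replicate below; inactive means mean inhibition below 75%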;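 further: 0% = median of neutral control wells and 100% = pilot-screen positive control compound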
LMP1 NFkB inh: EBV LMP1-driven NF-kappaB luciferase reporter inhibitors, primary screen, cell-based, luminescence, single point. hit rate 0.69% among 350,000. LMP1-induced NF-kappaB luciferase reporter cells. inhibition, % at 12.5 µM; in the data active means inhibition above about 41%; inconclusive means no clear call, values can overlap the other calls;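 further: 0% = neutral control wells and 100% = reference inhibitor control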
Numbers without * were called inactive; ? = inconclusive; . = no result given; ! = not active in a repeat.

SMILES | PAX8 inh HTS | aSyn UTR inh | MITF TRPM1 inh | Shn3 inh set2 | LMP1 NFkB inh
CN=c1scc(-c2ccccc2Br)n1/N=C/c1ccc[nH]1 | . | 64* | . | . | .
C[C@@H]1CN([C@H](C)CO)C(=O)c2cc(NS(=O)(=O)c3ccc(Cl)cc3)ccc2O[C@@H](C)CCCCO[C@H]1CN(C)Cc1ccc(C(F)(F)F)cc1 | 99* | . | . | . | .
Cc1cccc(C(=O)Nc2cc(NC(=O)c3cccs3)ccc2C)c1 | -2 | 1 | 17 | 3 | 9
CN(C)c1ccc(NC(=O)Nc2ccc3c(c2)c(=O)n(C)n3Cc2ccccc2)cc1 | 17 | . | . | 16 | .
O=C(COc1ccc(Oc2ccccc2)cc1)NCc1cn2ccccc2n1 | 30 | 62* | 39 | 11 | -11
COc1ccc(-n2c(-c3ccc(Cl)cc3)c[n+]3c2CCCCC3)cc1 | 52 | -11 | 30 | 71 | 7
CC(C)[C@H](N[C@@H](C)c1ccccc1)c1c(O)ccc2ccccc12 | 11 | 4 | 1 | 13 | 66*
O=C(NCc1ccccn1)C(=O)NCC(c1ccco1)N1CCOCC1 (stereo not drawn) | 10 | 4 | 1 | -2 | -10
OC[C@H]1O[C@H](OCCc2ccc(O)cc2)[C@H](O)[C@@H](O)[C@@H]1O | -4 | . | -1 | 4 | -8
C[C@@H]1CN([C@H](C)CO)C(=O)Cc2cc(NC(=O)CCC(F)(F)F)ccc2O[C@H]1CN(C)Cc1ccc2c(c1)OCO2 | -36 | . | . | . | .
O=C(Nc1cccc(Cl)c1)Nc1nnc(CSCCOc2ccc(Cl)cc2)s1 | 107* | 31 | 67* | 67 | 44*
CCNc1nc(NC(C)(C)C)nc(N2CCCC2)n1 | . | 4 | -5 | 31 | -13
CCOC(=O)CSc1ccc(C(=O)NCCN2CCOCC2)cc1[N+](=O)[O-] | -2 | -10 | -1 | -4 | -2
C[C@@H]1CN([C@@H](C)CO)C(=O)Cc2cc(NC(=O)Nc3ccc(F)cc3)ccc2O[C@H]1CN(C)CC1CCCCC1 | 82* | . | . | . | .
CNc1nc(N/N=C/c2cc3c(cc2[N+](=O)[O-])OCO3)nc(Nc2ccccc2)n1 | 60 | 74* | 36 | 5 | -9
CC1=C(CC(=O)c2ccccc2)C(=O)c2ccccc2C1=O | -19 | -79 | 66* | 2 | -25
O=C(Nc1ccnn1C1CCN(Cc2ccc(CO)o2)CC1)c1ccc2c(c1)OCO2 | -16 | 2 | 3 | -11 | 1
COc1ccc(C(O)c2nc(-c3cccc(F)c3)cs2)cc1 (stereo not drawn) | 11 | . | . | 82* | .
COc1ccc(C(NC(=O)CNC(C)=O)C(=O)Nc2ccc(C(C)C)cc2)cc1 (stereo not drawn) | . | 11 | 15 | -8 | 10
CCCN(CCC)Cc1c(C(=O)N/N=C/C(C)=C\c2ccco2)nnn1-c1nonc1N | 93* | 16 | 69* | 3 | -11
C[C@H](CO)N1C[C@H](C)[C@@H](CN(C)S(=O)(=O)c2ccc(Cl)cc2)OCc2cnnn2CCCC1=O | 4 | . | . | -2 | -14
Cc1ccc(S(=O)(=O)Nc2ccc3c(c2)C(=O)N([C@@H](C)CO)C[C@H](C)[C@H](CN(C)C(=O)CCCN(C)C)OCCCC[C@@H](C)O3)cc1 | 13 | . | . | . | .
CCCC(=O)Nc1ccc2c(c1)C(=O)N(C)[C@H]1CC[C@H](CC(=O)NCC(F)(F)F)O[C@H]1CO2 | -1 | . | . | . | .
CN(Cc1cnn(-c2ccc(F)cc2)c1)C(=O)[C@H]1O[C@@H](n2ccc(=O)[nH]c2=O)[C@H](O)[C@@H]1O | -3 | . | . | 9 | .
COCCNC(=O)c1sc2nc(-c3ccccc3)cn2c1C | -62 | -77 | -37 | -17 | -9
SMILES | PAX8 inh HTS | aSyn UTR inh | MITF TRPM1 inh | Shn3 inh set2 | LMP1 NFkB inh
COc1ccc(S(=O)(=O)N2CC[C@@H]3[C@H](CO)N(C)c4ccc(-c5ccccc5F)cc4[C@@H]32)cc1 | 7 | . | . | . | .
CC(NC(=O)COC(=O)c1ccc2c(c1)S(=O)(=O)N=C1CCCCCN12)C12CC3CC(CC(C3)C1)C2 (stereo not drawn) | -11 | 68* | 49 | 9 | 5
O=C(N/N=C/c1c(Cl)cccc1Cl)c1n[nH]c2c1CCCC2 | -42 | -135 | -46 | -73 | -13
CCn1c(SC(C)C)nnc1-c1c[nH]c2ccccc12 | 7 | -27 | -6 | -16 | 84*
CCC(=O)NNC(=O)CSc1nnc(-c2ccccc2)c(-c2ccccc2)n1 | 8 | -8 | 8 | 2 | 85*
CC(CC(=O)NC1CCCCC1)S(=O)(=O)c1ccc2c(c1)CCN2C(=O)C1CC1 (stereo not drawn) | 0 | 14 | -10 | 14 | 16
COc1cc([N+](=O)[O-])ccc1NC(=O)c1cccc(NC(=O)C(C)C)c1 | 6 | 4 | -12 | -42 | 5
CCC1(c2ccccc2)CN(C)C1=O (stereo not drawn) | 0 | . | . | 7 | -3
COCCCNC(=O)C[C@@H]1C[C@@]2(C(=O)OC)CCCCC=C2N(Cc2ccc(Cl)cc2Cl)C1=O | 18 | . | . | . | .
O=C(Nc1nc(-c2cccs2)c(-c2cccs2)s1)C1(c2ccccc2)CC1 | 102* | -11 | 10 | 1 | -7
COc1ccc(C(CCNCc2ccc(OC(C)C)cc2)c2ccccc2OC)cc1 (stereo not drawn) | 15 | 14 | 87* | 89* | -10
CC(=O)Nc1cccc(NC(=O)CSc2ncc(C(=O)Nc3ccccc3)c(=O)n2C)c1 | 7 | -18 | 67* | 10 | -12
C[C@@H]1CCCCO[C@@H](CN(C)C(=O)Nc2ccc(C(F)(F)F)cc2)[C@H](C)CN([C@@H](C)CO)C(=O)c2cc(NC(=O)Nc3ccc(C(F)(F)F)cc3)ccc2O1 | 77* | . | . | . | .
C[C@@H]1CN([C@@H](C)CO)C(=O)Cc2cc(NC(=O)Nc3ccc4c(c3)OCO4)ccc2O[C@H]1CN(C)CC1CCCCC1 | 83* | . | . | . | .
CCCCCCCCOC(=O)c1cc([N+](=O)[O-])c(Sc2ncnc3nc[nH]c23)c([N+](=O)[O-])c1 | 25 | . | 43 | 99* | 8
O=c1cc(-c2ccccc2)[nH]c2cc(Cl)ccc12 | 15 | 104* | 18 | 14 | 15
CCCC[C@@H]1C[C@H]1[C@@H](NC(=O)c1cccs1)c1ccc(Cl)cc1 | . | 16 | . | . | .
CO[C@H]1CN(C)C(=O)c2ccc(NC(=O)c3ccccc3F)cc2OC[C@H](C)N(C)C[C@H]1C | -37 | . | . | . | .
C[C@H](CO)N1C[C@H](C)[C@H](CN(C)Cc2ccc(Cl)c(Cl)c2)OCCCC[C@H](C)Oc2ccc(NS(=O)(=O)c3ccc(F)cc3)cc2C1=O | 97* | . | . | . | .
COCCCOc1ccnc(CS(=O)c2nc3ccccc3[nH]2)c1C (stereo not drawn) | -44 | -111 | -23 | -51 | -20
CCOc1ccc(-n2c(SCC(=O)Nc3ccc(Br)cc3)nc3n[nH]c(C)c3c2=N)cc1 | 15 | 82* | 58 | 56 | -11
CCCCC(=O)OCC(=O)C1(O)Cc2c(O)c3c(c(O)c2C(OC2CC(NC(=O)C(F)(F)F)C(O)C(C)O2)C1)C(=O)c1c(OC)cccc1C3=O (stereo not drawn) | -40 | . | 61* | 75 | 48*
NC(=S)N=Nc1c(O)n(Cc2ccccc2)c2ccccc12 | 35 | 24 | 1 | -35 | 2
COc1ccc(CN(C)C[C@@H]2OCCCC[C@@H](C)Oc3ccc(NC(=O)Nc4ccc(F)cc4)cc3C(=O)N([C@H](C)CO)C[C@H]2C)cc1 | 73* | . | . | . | .
